This is an account of results in ChEMBL document CHEMBL4513146, “CO-ADD screening of Karazin Kharkiv National University (Ukraine) compounds”.

Measured potencies and affinities stand elsewhere.

One assay relates to Staphylococcus aureus. Conditions: Concentration 32 ug.mL-1;; ASSAY_TEST Inhibition of Bacterial Growth; detection method Absorption (OD600); MEDIA CAMHB; plate type 384well; NBS; CORNING #3640; time 18 hr.
In the next assay the test system is Escherichia coli. Conditions: Concentration 32 ug.mL-1;; ASSAY_TEST Inhibition of Bacterial Growth; detection method Absorption (OD600); MEDIA CAMHB; plate type 384well; NBS; CORNING #3640; time 18 hr.

Broadly, the Inhibition is the relative decrease from the control value, in per cent. `CCOc1ccc(NC(=O)Cn2nc3c(SCc4ccc(Cl)cc4)nccn3c2=O)cc1`: the results for the Inhibition in the assay on Staphylococcus aureus and in the assay on Escherichia coli were -1.92% and -9.96%, respectively.
On the same counts, the results for `Cc1cccc(N(CC(=O)OC(C)(C)C)S(=O)(=O)c2cccn3c(C)nnc23)c1` are 5.88% and -7.68%.
The like results for `CCOc1ccc(N(Cc2ccccc2)S(=O)(=O)c2ccc3nncn3c2)cc1` were, in that order, -0.89% and -1.41%.
As to `COc1ccccc1N1CCN(C(=O)Cn2nc3c(Oc4ccc(C)cc4)nccn3c2=O)CC1`, the results for the Inhibition with Staphylococcus aureus and in the assay on Escherichia coli were 6.41% and 0.36%, respectively.
On the same counts, the results for `COc1ccccc1Cn1c(=O)c2sccc2n2c(=O)n(Cc3cccc(Br)c3)nc12` are -9.99% and -1.02%.
On the same counts, the results for `COc1cccc(CNC(=O)CSc2nnc3c(=O)n(-c4ccccc4)ccn23)c1OC` are 2.64% and -7.08%.
Consider `CCOc1ccc(-n2ccn3c(SCC(=O)Nc4cc(Cl)ccc4OC)nnc3c2=O)cc1`, for which the Inhibition in the assay with Staphylococcus aureus was found to be 6.02%; in the assay on Escherichia coli, 1.04%.
The like results for `O=S(=O)(c1ccc2nncn2c1)N(Cc1cc(F)cc(F)c1)c1cc(F)cc(F)c1` were, in that order, -5.61% and -4.65%.
On the same counts, the results for `Cc1ccc(CN(c2cc(C)cc(C)c2)S(=O)(=O)c2cccn3c(C)nnc23)cc1` are 31.07% and -7.16%.
Turning to `COc1ccc(C)cc1NC(=O)Cn1nc2ccc(SC(C)(C)C)nn2c1=O`, the Inhibition with Staphylococcus aureus is 2.65%; in the assay with Escherichia coli, -6.39%.
As for `CCCCc1ccc(NC(=O)Cn2nc3c(N4CC(C)CC(C)C4)nccn3c2=O)cc1` (stereo not given), the Inhibition in the assay on Staphylococcus aureus is listed as -4.53%; with Escherichia coli it was -8.88%.
The like results for `CCCc1nnc2c(=O)n(CC(=O)Nc3ccc(C(C)=O)cc3)c3ccccc3n12` were, in that order, 1.62% and 1.52%.
As for `COc1cccc(-n2ccn3c(SCC(=O)Nc4ccc(Br)cc4)nnc3c2=O)c1`, the Inhibition is given as -2.74% in the assay with Staphylococcus aureus and -7.77% in the assay on Escherichia coli.
On the same counts, the results for `Cc1ccc(-n2ccn3c(=O)n(Cc4cccc(F)c4)nc3c2=O)cc1C` are -0.24% and -8.8%.
The like results for `Cc1ccc(-c2cc3c4nn(CC(=O)Nc5ccccc5F)c(=O)n4ccn3n2)cc1C` were, in that order, -4% and -9.57%.
The like results for `CC(C)Cn1c(=O)c2sccc2n2c(=O)n(CC(N)=O)nc12` were, in that order, -15.52% and -14.55%.
For the compound `CCc1nnc2c(=O)n(CC(=O)Nc3cc(Cl)ccc3Cl)c3ccccc3n12`, the results for the Inhibition in the assay on Staphylococcus aureus and with Escherichia coli were 1.29% and -5.86%, respectively.
In the case of `O=C(Cn1nc2c3c4c(sc3ncn2c1=O)CCCC4)N1CCc2ccccc2C1`, the Inhibition with Staphylococcus aureus is 0.97%; in the assay with Escherichia coli, 2.08%.
The like results for `Cc1ccc(Oc2nccn3c(=O)n(CC(=O)Nc4ccc(C)cc4Cl)nc23)cc1` were, in that order, 6.09% and 0.24%.
The like results for `COc1cc(OC)c(NC(=O)Cn2nc3ccc(Sc4cccc(F)c4)nn3c2=O)cc1Cl` were, in that order, 4.57% and -1.59%.
The like results for `COc1ccc(N(Cc2cccc(Cl)c2)S(=O)(=O)c2ccc3nncn3c2)cc1` were, in that order, -10.84% and -8.34%.
Regarding `O=C(CSc1nnc2c(=O)n(-c3ccc(F)c(F)c3)ccn12)c1c[nH]c2ccccc12`, the Inhibition in the assay with Staphylococcus aureus is listed as 13.28%; with Escherichia coli it was -5.88%.
The like results for `O=S(=O)(c1ccc2nncn2c1)N(Cc1cccc(Cl)c1)c1ccc2c(c1)OCO2` were, in that order, 4.03% and -10.92%.
On the same counts, the results for `Cc1cccc(NC(=O)CSc2nnc3c4cc(-c5ccc(F)cc5)nn4ccn23)c1C` are -11.28% and -13.99%.
On the same counts, the results for `CCc1ccccc1Sc1nccn2c(=O)n(CC(=O)Nc3ccc(OC)c(Cl)c3)nc12` are 1.89% and -5.89%.
On to `Cc1cc(C)cc(NC(=O)Cn2nc3n(C)c(=O)c4c(c(-c5ccccc5)cn4C)n3c2=O)c1`, for which the Inhibition with Staphylococcus aureus is listed as 7.23%; with Escherichia coli, 1.88%.
As for `CCC(C)NC(=O)Cn1nc2n(CC(C)C)c(=O)c3ccc(C(=O)NC4CCCCC4)cc3n2c1=O` (stereo not given), the figures for the Inhibition with Staphylococcus aureus and with Escherichia coli were 7.36% and -3.14%, respectively.
Take `O=c1c2nn(Cc3ccccc3F)c(=O)n2ccn1-c1ccccc1`: the figures for the Inhibition in the assay with Staphylococcus aureus and in the assay with Escherichia coli were 4.1% and -4.13%, respectively.
The like results for `CCCNC(=O)Cn1nc2cc(C)nc(Nc3cc(C)cc(C)c3)n2c1=O` were, in that order, 13.08% and 0.71%.
`COc1cc(NC(=O)C(C)Sc2nnc3c(=O)n(-c4ccccc4OC)ccn23)cc(OC)c1` (stereo not given): the results for the Inhibition with Staphylococcus aureus and with Escherichia coli were 15.1% and -4.09%, respectively.
With `Cc1cc2nn(CC(=O)NC(C)C)c(=O)n2c(-c2ccc(C(F)(F)F)cc2)n1`, the Inhibition is reported as -8.3% in the assay with Staphylococcus aureus and 1.53% with Escherichia coli.
On the same counts, the results for `O=c1n(Cc2ccc3c(c2)OCO3)nc2c(S(=O)(=O)N3CCCC3)cccn12` are 0.67% and -7.1%.
Take `Cc1ccc(NC(=O)Cn2nc3c(Oc4ccccc4C)nccn3c2=O)cc1F`: the Inhibition in the assay with Staphylococcus aureus is listed as 8.06%; with Escherichia coli it was -0.85%.
On the same counts, the results for `COc1ccc(NC(=O)Cn2nc3c4cc(-c5ccc(OC)cc5)nn4ccn3c2=O)cc1` are 8.44% and 2.94%.
On the same counts, the results for `Cc1ccc(NC(=O)Cn2c(=O)c3nnc(C)n3c3ccccc32)cc1F` are 11.98% and -4.13%.
